Tests used:
Assay in all cases: log2 ratio of Biotin-Ahx-Ub-VS probe labelling (fragment/DMSO); higher = less target engagement (more negative = stronger competition), active = hit call of the paper (q ≤ 0.05, log2 ratio ≤ -1)
Settings in all cases: compound concentration: 200 uM; treatment time: 3 h
[1] = target: T1, USP42 (UniProt Q9H9J4)
T1 sequence (whole entry): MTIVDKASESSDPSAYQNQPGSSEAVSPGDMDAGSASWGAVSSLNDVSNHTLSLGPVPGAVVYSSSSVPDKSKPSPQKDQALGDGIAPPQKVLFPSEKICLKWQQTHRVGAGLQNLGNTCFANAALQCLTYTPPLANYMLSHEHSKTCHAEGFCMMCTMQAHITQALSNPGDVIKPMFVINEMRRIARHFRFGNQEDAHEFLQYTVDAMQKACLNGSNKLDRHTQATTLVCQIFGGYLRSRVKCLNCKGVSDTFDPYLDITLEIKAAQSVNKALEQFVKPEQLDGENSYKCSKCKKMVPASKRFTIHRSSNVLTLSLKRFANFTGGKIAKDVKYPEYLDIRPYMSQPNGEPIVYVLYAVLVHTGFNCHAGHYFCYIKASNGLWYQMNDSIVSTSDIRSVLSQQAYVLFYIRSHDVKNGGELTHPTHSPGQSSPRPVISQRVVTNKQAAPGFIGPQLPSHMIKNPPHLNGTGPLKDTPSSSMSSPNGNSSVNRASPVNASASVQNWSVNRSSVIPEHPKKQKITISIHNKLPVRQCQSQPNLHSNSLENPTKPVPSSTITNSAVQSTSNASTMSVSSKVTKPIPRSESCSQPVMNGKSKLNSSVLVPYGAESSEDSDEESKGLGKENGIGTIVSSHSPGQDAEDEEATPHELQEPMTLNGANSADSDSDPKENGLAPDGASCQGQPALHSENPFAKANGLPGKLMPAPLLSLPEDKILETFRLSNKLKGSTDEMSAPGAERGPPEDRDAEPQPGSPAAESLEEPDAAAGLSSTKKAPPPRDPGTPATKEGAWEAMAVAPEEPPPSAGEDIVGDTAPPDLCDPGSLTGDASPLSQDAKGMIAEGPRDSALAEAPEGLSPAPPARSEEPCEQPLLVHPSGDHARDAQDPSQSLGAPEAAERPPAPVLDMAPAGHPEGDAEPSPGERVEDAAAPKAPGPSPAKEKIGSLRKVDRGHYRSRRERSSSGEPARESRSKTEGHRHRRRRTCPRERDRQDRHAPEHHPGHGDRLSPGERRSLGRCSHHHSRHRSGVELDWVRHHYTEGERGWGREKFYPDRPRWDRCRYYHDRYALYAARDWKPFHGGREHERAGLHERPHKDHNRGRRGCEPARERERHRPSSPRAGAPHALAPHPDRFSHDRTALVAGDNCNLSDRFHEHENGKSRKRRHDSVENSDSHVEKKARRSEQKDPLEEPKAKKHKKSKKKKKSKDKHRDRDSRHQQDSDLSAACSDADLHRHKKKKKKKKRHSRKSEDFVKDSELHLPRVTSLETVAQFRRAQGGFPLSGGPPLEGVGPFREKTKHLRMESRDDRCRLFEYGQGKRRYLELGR
Outline: (§1)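 Using Biotin-Ahx-Ub-VS at 0.5 µM final for 1 h, DUBs were labelled in HEK293T lysate (495 µg per sample) that had first been treated in triplicate with fragment at 200 µM or vehicle for 3 h. NeutrAvidin enrichment, LysC and trypsin digestion and diaPASEF LC-MS/MS followed. Spectronaut label-free quantities were global-median-normalised. Values are average log2 fragment/vehicle ratios by unpaired t-test, using proteins with ≥2 unique peptides.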

[2] = target: USP46 (UniProt P62068)
Chain of USP46 (P62068 whole entry): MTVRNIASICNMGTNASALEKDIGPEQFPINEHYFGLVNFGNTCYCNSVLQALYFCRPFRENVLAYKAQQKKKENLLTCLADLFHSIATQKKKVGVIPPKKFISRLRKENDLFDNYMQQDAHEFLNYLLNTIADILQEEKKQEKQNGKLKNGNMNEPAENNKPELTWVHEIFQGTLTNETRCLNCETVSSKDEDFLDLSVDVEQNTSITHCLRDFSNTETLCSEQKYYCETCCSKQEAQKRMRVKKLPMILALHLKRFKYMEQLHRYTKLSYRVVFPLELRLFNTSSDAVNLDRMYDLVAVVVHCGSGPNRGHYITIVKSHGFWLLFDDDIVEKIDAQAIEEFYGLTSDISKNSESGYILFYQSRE
Outline: as §1

[3] = target: T2, USP47 (UniProt Q96K76)
T2 sequence (whole entry): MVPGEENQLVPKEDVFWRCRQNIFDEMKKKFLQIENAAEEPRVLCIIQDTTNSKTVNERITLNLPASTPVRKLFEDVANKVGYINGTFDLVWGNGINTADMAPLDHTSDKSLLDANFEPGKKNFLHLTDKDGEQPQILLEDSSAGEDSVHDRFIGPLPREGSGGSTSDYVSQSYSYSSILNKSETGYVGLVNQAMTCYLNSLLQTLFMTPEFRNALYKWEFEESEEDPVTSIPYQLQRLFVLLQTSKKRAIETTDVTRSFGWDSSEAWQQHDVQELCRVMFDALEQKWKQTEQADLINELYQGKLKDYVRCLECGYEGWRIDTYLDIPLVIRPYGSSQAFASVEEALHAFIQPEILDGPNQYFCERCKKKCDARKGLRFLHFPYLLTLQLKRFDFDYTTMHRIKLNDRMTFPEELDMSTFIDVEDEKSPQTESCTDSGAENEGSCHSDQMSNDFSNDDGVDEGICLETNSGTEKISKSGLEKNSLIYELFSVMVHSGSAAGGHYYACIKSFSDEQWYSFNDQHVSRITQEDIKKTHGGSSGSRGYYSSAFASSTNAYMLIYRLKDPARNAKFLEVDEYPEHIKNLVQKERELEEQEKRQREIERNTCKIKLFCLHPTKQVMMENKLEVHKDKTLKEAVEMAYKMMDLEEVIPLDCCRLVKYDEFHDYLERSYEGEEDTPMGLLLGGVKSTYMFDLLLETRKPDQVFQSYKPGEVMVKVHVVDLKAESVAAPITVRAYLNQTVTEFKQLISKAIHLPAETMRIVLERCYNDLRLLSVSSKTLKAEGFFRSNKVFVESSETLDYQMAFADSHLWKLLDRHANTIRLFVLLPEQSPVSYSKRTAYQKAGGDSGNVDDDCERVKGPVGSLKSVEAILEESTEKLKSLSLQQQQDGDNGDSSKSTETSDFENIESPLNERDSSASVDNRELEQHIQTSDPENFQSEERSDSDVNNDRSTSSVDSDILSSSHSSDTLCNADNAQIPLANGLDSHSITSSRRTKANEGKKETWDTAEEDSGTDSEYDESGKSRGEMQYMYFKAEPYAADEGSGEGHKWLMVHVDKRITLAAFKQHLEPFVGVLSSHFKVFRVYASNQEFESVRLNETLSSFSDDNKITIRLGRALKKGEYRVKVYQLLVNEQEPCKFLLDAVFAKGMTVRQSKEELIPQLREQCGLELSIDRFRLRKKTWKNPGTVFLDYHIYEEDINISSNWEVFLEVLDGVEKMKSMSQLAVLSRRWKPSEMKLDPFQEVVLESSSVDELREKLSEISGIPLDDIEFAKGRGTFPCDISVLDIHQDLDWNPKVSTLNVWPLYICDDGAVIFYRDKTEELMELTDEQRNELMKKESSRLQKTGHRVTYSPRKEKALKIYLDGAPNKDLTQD
Outline: as §1

[4] = target: T3, USP48 (UniProt Q86UV5)
T3 sequence (whole entry): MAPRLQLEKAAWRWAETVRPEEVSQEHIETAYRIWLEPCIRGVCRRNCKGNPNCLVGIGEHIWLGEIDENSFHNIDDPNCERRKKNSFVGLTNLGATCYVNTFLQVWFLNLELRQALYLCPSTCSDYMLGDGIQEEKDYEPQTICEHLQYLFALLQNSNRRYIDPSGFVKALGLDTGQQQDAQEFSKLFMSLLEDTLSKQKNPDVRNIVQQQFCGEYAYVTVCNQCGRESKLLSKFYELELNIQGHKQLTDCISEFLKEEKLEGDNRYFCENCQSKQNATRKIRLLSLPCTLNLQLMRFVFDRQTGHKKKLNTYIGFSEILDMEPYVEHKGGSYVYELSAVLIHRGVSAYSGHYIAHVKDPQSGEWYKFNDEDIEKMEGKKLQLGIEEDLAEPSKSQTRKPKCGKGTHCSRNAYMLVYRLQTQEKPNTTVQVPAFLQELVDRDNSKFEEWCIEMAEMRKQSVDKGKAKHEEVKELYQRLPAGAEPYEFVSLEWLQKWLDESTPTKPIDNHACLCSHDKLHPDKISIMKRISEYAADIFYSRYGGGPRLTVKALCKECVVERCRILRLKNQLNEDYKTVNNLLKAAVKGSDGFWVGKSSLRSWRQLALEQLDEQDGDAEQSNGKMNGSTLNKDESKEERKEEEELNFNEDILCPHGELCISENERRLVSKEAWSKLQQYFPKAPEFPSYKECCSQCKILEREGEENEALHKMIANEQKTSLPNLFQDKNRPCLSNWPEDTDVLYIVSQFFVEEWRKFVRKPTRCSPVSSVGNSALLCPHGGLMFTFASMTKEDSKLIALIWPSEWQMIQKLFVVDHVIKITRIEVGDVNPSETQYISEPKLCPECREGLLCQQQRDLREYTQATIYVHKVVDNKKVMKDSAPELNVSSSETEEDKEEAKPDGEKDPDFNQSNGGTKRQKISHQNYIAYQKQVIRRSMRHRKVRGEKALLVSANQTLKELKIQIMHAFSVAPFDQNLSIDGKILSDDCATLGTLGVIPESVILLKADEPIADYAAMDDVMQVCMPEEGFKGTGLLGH
Outline: as §1

[5] = target: T4, USP5 (UniProt P45974)
T4 sequence (whole entry): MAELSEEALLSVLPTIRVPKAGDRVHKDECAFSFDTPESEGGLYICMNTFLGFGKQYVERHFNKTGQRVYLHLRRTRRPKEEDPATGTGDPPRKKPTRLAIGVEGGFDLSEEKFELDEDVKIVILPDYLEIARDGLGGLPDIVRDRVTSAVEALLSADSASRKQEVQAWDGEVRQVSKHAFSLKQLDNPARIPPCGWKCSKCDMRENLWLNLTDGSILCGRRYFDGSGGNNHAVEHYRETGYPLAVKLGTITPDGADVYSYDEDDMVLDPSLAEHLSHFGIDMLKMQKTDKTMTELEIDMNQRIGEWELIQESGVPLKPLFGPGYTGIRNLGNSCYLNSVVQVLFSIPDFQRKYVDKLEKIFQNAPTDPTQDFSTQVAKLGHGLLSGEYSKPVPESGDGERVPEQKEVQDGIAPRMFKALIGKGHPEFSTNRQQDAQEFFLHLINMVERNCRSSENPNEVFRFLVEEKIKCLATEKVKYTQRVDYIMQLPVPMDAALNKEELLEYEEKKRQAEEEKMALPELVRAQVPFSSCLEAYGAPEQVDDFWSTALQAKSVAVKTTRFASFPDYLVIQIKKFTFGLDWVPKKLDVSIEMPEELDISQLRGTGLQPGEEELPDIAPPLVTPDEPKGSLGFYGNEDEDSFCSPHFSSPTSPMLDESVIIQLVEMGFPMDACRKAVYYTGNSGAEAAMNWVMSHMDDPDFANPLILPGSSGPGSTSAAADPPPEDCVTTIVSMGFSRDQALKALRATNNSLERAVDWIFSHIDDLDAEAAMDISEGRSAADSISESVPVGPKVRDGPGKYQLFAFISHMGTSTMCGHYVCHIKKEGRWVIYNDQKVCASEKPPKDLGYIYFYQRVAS
Outline: as §1

[6] = target: USP54 (UniProt Q70EL1)
Chain of USP54 (Q70EL1 whole entry): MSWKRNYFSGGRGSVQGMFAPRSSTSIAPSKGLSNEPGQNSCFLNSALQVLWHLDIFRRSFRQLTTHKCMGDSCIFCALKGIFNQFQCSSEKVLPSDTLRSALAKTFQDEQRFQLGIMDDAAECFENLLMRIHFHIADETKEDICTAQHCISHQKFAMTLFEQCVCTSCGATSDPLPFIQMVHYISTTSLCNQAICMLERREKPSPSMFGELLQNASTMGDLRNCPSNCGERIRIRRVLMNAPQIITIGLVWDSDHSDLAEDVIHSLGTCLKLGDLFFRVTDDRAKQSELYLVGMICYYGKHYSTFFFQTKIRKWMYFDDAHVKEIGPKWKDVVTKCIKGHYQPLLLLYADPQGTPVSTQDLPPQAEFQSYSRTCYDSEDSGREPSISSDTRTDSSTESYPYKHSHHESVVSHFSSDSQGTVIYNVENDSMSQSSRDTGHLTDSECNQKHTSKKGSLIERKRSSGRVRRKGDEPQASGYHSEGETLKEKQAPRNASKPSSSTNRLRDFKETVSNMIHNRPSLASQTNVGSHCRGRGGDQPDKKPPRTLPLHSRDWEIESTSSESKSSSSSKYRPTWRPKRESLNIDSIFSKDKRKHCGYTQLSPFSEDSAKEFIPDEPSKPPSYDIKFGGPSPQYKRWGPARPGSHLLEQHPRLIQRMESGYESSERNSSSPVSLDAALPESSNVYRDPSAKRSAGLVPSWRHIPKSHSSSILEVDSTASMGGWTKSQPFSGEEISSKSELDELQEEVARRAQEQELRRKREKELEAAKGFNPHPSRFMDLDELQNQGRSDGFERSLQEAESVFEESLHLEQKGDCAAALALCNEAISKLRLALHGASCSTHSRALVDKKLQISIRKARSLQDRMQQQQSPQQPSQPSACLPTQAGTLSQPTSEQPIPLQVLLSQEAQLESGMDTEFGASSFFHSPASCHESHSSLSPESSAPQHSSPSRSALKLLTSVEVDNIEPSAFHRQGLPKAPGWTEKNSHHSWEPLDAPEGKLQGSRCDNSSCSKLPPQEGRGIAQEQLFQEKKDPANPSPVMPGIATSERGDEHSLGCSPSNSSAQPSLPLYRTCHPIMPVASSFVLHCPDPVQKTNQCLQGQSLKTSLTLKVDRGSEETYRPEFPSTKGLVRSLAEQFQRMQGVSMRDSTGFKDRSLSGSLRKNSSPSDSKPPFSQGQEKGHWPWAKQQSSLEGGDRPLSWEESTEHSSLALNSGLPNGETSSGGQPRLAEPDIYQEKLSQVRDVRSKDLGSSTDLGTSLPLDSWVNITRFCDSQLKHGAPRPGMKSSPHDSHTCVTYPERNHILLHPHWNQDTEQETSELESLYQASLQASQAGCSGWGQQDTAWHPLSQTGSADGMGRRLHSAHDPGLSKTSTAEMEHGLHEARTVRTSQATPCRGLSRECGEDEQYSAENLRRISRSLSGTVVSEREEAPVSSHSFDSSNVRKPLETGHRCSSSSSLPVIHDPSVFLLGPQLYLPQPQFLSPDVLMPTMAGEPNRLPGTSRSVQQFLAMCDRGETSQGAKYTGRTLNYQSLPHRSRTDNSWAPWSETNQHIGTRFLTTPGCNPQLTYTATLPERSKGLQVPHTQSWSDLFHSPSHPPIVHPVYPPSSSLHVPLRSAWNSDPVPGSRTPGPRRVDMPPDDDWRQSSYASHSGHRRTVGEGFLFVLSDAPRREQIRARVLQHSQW
Outline: as §1

[7] = target: USP7 (UniProt Q93009)
Outline: as §1

[8] = target: T5, USP8 (UniProt P40818)
T5 sequence (whole entry): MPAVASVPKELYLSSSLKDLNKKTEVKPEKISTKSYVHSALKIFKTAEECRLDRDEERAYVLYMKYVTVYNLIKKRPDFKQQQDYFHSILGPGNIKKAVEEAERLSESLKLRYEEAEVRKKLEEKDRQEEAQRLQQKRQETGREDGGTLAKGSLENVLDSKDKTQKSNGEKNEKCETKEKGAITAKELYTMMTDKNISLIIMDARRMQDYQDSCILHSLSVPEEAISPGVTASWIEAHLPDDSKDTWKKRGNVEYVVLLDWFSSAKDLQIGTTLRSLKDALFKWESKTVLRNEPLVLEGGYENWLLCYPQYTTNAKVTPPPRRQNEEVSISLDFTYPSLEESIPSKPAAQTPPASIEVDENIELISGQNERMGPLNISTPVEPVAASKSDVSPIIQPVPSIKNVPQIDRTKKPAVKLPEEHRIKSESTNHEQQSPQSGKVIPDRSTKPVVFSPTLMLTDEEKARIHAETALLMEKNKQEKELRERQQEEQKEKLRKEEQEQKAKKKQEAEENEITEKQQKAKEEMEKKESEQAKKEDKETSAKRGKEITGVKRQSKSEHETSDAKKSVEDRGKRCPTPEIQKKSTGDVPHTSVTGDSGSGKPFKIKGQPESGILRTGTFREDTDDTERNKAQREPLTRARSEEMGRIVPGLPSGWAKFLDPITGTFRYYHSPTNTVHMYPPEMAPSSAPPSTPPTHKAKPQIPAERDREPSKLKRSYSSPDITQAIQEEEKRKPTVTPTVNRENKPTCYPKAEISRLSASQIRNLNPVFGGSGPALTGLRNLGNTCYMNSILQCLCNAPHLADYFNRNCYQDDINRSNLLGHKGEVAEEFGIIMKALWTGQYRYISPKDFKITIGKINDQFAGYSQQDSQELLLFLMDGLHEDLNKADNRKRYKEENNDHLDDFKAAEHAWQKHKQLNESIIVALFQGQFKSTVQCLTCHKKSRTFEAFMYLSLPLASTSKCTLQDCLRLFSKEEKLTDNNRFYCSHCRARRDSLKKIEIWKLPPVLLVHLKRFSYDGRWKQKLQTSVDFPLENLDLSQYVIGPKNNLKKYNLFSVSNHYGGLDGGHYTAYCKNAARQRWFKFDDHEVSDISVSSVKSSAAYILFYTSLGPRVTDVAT
Outline: as §1

[9] = target: USP9X (UniProt Q93008)
Chain of USP9X (Q93008 whole entry): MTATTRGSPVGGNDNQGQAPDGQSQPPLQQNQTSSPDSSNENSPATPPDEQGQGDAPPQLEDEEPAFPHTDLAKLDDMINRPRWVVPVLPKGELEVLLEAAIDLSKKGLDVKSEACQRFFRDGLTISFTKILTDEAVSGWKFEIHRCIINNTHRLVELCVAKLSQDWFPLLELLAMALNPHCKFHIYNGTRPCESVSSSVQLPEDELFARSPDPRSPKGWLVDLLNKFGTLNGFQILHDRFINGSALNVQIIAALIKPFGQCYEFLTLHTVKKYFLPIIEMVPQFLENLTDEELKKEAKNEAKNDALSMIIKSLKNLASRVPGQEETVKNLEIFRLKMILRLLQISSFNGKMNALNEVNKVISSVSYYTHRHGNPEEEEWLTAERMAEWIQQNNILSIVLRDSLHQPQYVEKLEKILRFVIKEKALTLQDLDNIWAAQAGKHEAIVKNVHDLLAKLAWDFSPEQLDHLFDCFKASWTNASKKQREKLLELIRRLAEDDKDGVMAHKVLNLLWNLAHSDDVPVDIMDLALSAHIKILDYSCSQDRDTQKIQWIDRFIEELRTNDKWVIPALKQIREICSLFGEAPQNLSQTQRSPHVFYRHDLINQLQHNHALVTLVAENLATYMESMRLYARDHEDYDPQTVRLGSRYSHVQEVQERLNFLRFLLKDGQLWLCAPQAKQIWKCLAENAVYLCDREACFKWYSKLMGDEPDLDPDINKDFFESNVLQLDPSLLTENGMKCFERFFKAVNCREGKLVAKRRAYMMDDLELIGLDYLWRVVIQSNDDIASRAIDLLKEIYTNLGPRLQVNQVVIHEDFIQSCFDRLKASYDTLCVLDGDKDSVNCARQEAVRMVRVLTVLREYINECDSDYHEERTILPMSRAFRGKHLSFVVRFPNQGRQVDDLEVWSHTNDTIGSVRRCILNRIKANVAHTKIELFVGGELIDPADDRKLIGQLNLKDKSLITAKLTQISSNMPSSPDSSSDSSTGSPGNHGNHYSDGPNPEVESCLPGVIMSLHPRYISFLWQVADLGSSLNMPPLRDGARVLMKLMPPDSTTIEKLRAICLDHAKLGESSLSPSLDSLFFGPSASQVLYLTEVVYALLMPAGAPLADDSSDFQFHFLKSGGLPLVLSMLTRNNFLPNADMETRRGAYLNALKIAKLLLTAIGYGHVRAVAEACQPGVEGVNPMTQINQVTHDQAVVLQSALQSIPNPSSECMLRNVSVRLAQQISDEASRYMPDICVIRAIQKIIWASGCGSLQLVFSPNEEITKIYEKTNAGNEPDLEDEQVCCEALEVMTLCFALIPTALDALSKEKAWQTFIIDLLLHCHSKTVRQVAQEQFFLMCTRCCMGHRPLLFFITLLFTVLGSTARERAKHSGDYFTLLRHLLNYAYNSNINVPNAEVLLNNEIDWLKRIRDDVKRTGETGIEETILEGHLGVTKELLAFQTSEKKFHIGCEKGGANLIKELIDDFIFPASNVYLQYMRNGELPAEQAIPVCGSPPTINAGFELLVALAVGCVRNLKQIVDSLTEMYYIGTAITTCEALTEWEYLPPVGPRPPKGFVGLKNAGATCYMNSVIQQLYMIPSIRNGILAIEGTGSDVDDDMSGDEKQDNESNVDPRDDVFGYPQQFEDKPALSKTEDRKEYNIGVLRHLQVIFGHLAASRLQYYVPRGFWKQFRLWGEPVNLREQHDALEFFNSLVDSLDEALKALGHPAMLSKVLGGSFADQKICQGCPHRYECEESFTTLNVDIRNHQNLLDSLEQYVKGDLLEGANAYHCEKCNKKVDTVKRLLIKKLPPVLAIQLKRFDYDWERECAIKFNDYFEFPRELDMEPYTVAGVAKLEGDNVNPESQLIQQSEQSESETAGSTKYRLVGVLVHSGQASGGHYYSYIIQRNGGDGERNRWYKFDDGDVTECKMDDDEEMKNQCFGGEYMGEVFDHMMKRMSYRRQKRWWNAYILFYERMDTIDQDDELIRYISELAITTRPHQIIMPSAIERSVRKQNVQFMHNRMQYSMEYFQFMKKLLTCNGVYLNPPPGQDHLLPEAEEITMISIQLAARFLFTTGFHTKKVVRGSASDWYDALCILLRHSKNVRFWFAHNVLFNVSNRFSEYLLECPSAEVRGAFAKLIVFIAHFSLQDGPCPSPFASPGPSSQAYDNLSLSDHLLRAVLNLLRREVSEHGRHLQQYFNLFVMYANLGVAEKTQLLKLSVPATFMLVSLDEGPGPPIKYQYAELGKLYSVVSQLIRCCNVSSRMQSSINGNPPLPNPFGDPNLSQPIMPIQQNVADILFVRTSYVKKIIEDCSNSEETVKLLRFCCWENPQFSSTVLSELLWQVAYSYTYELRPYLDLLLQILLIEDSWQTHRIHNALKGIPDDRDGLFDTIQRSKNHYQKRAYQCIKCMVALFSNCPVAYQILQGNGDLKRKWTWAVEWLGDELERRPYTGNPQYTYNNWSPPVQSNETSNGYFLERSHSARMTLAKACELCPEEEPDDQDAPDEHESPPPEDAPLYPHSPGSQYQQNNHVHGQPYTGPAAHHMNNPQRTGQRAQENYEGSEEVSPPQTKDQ
Outline: as §1

[10] = target: UniProt O00487
Chain of UniProt O00487 (O00487 whole entry): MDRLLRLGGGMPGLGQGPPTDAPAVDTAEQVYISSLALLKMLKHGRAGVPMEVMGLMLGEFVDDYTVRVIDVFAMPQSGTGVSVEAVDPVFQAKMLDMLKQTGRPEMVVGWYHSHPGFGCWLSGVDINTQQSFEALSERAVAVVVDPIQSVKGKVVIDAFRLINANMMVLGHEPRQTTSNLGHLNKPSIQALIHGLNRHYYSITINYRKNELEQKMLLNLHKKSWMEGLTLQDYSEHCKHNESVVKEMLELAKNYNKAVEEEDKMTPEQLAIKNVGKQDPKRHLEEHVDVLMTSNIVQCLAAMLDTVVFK
Outline: as §1

Measured: log2 ratio of Biotin-Ahx-Ub-VS probe labelling

Cc1n[nH]c(=O)c2c(NC(=O)CCl)oc(C)c12
inactive: [1] 0.339 | [2] -0.0434 | [3] 0.166 | [4] -0.0393 | [5] -0.00864 | [6] -0.153 | [7] -0.0198 | [8] -0.29 | [9] -0.056 | [10] -0.0655

O=C(CCl)NCCc1cccc2ccccc12
inactive: [1] 0.608 | [2] -0.0148 | [3] 0.102 | [4] -0.131 | [5] 0.258 | [6] -0.0844 | [7] -0.217 | [8] -0.118 | [9] 0.0346 | [10] 0.00956

Cl.Cn1c(CNC(=O)CCl)nc2cccnc21
inactive: [1] -0.141 | [2] -0.0593 | [3] -0.0713 | [4] -0.0748 | [5] -0.0112 | [6] 0.0986 | [7] -0.133 | [8] -0.0336 | [9] -0.29 | [10] -0.167

Cc1cnc2[nH]cc(CCNC(=O)CCl)c2c1
inactive: [1] 0.34 | [2] -0.0833 | [3] -0.00951 | [4] 0.00232 | [5] -0.115 | [6] 0.181 | [7] -0.0122 | [8] -0.428 | [9] -0.0941 | [10] 0.0974
